Results from the supplement of paper PMC10981050.
Several values for one entry are separate records, joined by “and”; a condition that tells them apart may be missing. Equal values may be shown once. Where a name gives a salt, the structure may show the parent alone.

Key:
Experiment in all cases: cell viability relative to vehicle control; higher = less cytotoxic
Conditions in all cases: 10 µM
K562 = test system: K562
Procedure, shortened: (§1)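 Mutant clones made by CRISPR editing and their isogenic wild-type counterparts, from four leukaemia lines, were exposed to a single 10 µM dose of each library compound for 48 h. The supernatant was then removed and CellTiter-Glo luminescence was read. Viability was reported as percent of the on-plate vehicle control.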

MARIMO = test system: MARIMO
Procedure, shortened: as §1

MOLM14 = test system: MOLM14
Procedure, shortened: as §1

OCI-AML2 = test system: OCI-AML2
Procedure, shortened: as §1

SMILES	cell viability (K562; SRSF2 genotype: SRSF2 P95H/wt)	cell viability (K562; SRSF2 genotype: SRSF2 wt/wt) [%]	cell viability (MARIMO; SRSF2 genotype: SRSF2 P95H/wt) [%]	cell viability (MARIMO; SRSF2 genotype: SRSF2 wt/wt) [%]	cell viability (MOLM14; SRSF2 genotype: SRSF2 P95H/wt) [%]	cell viability (MOLM14; SRSF2 genotype: SRSF2 wt/wt) [%]	cell viability (OCI-AML2; SRSF2 genotype: P95H/wt) [%]	cell viability (OCI-AML2; SRSF2 genotype: wt/wt) [%]
CCOC(=O)N[C@@H]1CC[C@@H]2[C@@H](C1)C[C@H]1C(=O)O[C@H](C)[C@H]1[C@H]2/C=C/c1ccc(-c2cccc(F)c2)cn1	80.4% and 87%	80.8	83.3	82.5	81.6	83.6	65.1	64.7
O=C(N[C@H](CO)[C@H](O)c1ccc([N+](=O)[O-])cc1)C(Cl)Cl [Chloramphenicol (Chloromycetin)]	92.7% and 92%	94.8	104	106	95.6	96.8	96	103
CC(C)(C)S(=O)(=O)c1ccc2nccc(Nc3n[nH]c4ccc(F)cc34)c2c1	91.4% and 95.8%	98.8	92.8	99.5	88	95.6	88.9	86.2
CCC1=C(C)CN(C(=O)NCCc2ccc(S(=O)(=O)NC(=O)N[C@H]3CC[C@H](C)CC3)cc2)C1=O [Glimepiride]	101% and 82.6%	93.7	91.7	116	94.6	92.4	97.3	105
CC(C)[C@H](C(=O)Nc1ccc(C(=O)NO)cc1)c1ccccc1	1.61% and 11.3%	3.69	5.31	12.1	0.73	0.52	2.49	4.03
CC(C)C(C(=O)O)N1C(=O)C(=Cc2ccc(Br)cc2)SC1=S (centres undefined)	105%	102	98.4	105	100	100	102	109
COc1ccc(Cn2ccc3ccc(C(=O)NO)cc32)cc1	91.2% and 87.7%	84.4	65.9	75.9	84.1	81.6	69.3	75.5
CCC(=O)NS(=O)(=O)c1ccc(-c2c(-c3ccccc3)noc2C)cc1 [Parecoxib Sodium]	102% and 91.9%	100	101	104	93.4	104	92.3	97.3
O=c1cc(N2CCOCC2)oc2c1ccc1ccccc12	96.7% and 102%	99.6	93.3	102	89.2	96.7	87.6	96.7
Cc1cn([C@H]2C[C@H](N=[N+]=[N-])[C@@H](CO)O2)c(=O)[nH]c1=O [Zidovudine (Retrovir)]	96.5% and 101%	101	102	113	95.5	105	101	105
CN[C@H]1CC[C@@H](c2ccc(Cl)c(Cl)c2)c2ccccc21 [Sertraline HCl]	30.3% and 54.2%	52.8	41.7	48	32.7	42.9	26.2	37.5
O=C(O)[C@H]1O[C@@H](Oc2cc3oc(-c4ccccc4)cc(=O)c3c(O)c2O)[C@H](O)[C@@H](O)[C@@H]1O [Baicalin]	98.7% and 105%	109	101	97.8	98.7	107	99.9	95.3
Cc1nc2cc(F)c(F)cc2n1-c1cncc(Nc2ccc(C(F)(F)F)cc2)n1	10.5% and 26.5%	28	8.44	6.32	11.7	2.75	6.57	9.7
CC(C)[C@H](NC(=O)OCc1ccccc1)C(=O)N[C@@H](C)C(=O)N[C@@H](CC(=O)O)C(=O)CF	109% and 102%	106	99.8	102	104	104	102	97.4
C=C1C[C@@]23CC[C@H]4[C@@](C)(CCC[C@@]4(C)C(=O)O[C@@H]4O[C@H](CO)[C@@H](O)[C@H](O)[C@H]4O)[C@@H]2CC[C@]1(O[C@@H]1O[C@H](CO)[C@@H](O)[C@H](O)[C@H]1O[C@@H]1O[C@H](CO)[C@@H](O)[C@H](O)[C@H]1O)C3 [Stevioside]	113% and 107%	113	111	97.4	112	112	108	106
CC1=C(C(=O)OCCN(Cc2ccccc2)c2ccccc2)C(c2cccc([N+](=O)[O-])c2)C(P2(=O)OCC(C)(C)CO2)=C(C)N1 (centres undefined) [Efonidipine]	78.8% and 87.3%	83.7	95.5	98.4	82.2	95.7	104	82.3
COC(=O)C1=C(C)NC(C)=C(C(=O)OCCN(C)Cc2ccccc2)C1c1cccc([N+](=O)[O-])c1 (centres undefined) [Nicardipine HCl]	79.8% and 89.1%	80.5	81.8	91.3	87.9	81.1	85.8	85
O=CN1CC/C(=C/c2ccc3c(c2)OCO3)C1=O	99.4% and 95.3%	94.6	95.2	104	75.9	90.1	67.1	74.7
CCCCOc1ccc(C(=O)Nc2ccc(F)cc2F)cc1	91% and 91.9%	91.8	75.4	88.6	100	110	85.7	92.8
O=C(NCCN1CCOCC1)c1ccc(Cl)cc1	97.6% and 103%	106	101	98.8	97.6	105	105	93.8
C[C@]1(c2nc3c(C(N)=O)cccc3[nH]2)CCCN1 [ABT-888 (Veliparib)]	93.1% and 93%	89.4	91	96.5	82.4	79	70.2	83.5
COc1ccc(COc2ccc(Cc3cnc(N)nc3N)cc2OC)cc1	83.8% and 84%	80	84	92.8	86.6	88.3	66	70.3

SMILES	cell viability (K562; SRSF2 genotype: SRSF2 P95H/wt)	cell viability (K562; SRSF2 genotype: SRSF2 wt/wt) [%]	cell viability (MARIMO; SRSF2 genotype: SRSF2 P95H/wt) [%]	cell viability (MARIMO; SRSF2 genotype: SRSF2 wt/wt) [%]	cell viability (MOLM14; SRSF2 genotype: SRSF2 P95H/wt) [%]	cell viability (MOLM14; SRSF2 genotype: SRSF2 wt/wt) [%]	cell viability (OCI-AML2; SRSF2 genotype: P95H/wt) [%]	cell viability (OCI-AML2; SRSF2 genotype: wt/wt) [%]
O=C(O)Cc1ccccc1Nc1c(Cl)cccc1Cl [Diclofenac Sodium]	94.9% and 97.8%	102	103	110	108	100	91.1	102
C#C[C@]1(O)CC[C@H]2[C@@H]3CCc4cc(OC)ccc4[C@H]3CC[C@@]21C [Mestranol]	79% and 93.7%	96.3	78.5	76	90.7	99.9	74.9	82
COC[C@H](NC(=O)c1cnc(C)s1)C(=O)N[C@@H](COC)C(=O)N[C@@H](Cc1ccccc1)C(=O)[C@@]1(C)CO1 [Oprozomib (ONX 0912)]	0.73% and 1.14%	1.05	0.37	0.74	0.16	0.2	0.2	0.17
Cc1ccc(C(C)C)cc1 [p-Cymene]	111% and 96.9%	113	95.9	99.5	100	106	117	119
Brc1ccc2[nH]ccc2c1 [5-Bromoindole]	107% and 100%	107	95.7	98	99.5	103	102	115
N[C@@H]1CCCCN(c2c(F)cc3c(=O)c(C(=O)O)cn(C4CC4)c3c2Cl)C1 [Besifloxacin HCl (Besivance)]	97.5% and 91.4%	99.9	99.3	96.6	97.6	98.3	121	95.6
CCOc1nc2cccc(C(=O)O)c2n1Cc1ccc(-c2ccccc2-c2noc(=O)[nH]2)cc1 [Azilsartan (TAK-536)]	106% and 104%	97.9	93.5	103	99.2	103	101	101
O=C(NC1(c2ccccc2)CC1)c1c(CN2CCC(N3CCCCC3)CC2)c(-c2cccc(C(F)(F)F)c2)nc2cc(Br)ccc12	8.23% and 19.8%	11.8	66.8	58.4	64.9	71.4	1.08	24.1
c1ccc(-c2nn3c(c2-c2ccnc4cc(OCCN5CCOCC5)ccc24)CCC3)nc1	104% and 111%	97.1	106	120	105	110	108	117
COc1ccc(-c2oc3cc(O)cc(O)c3c(=O)c2O)cc1 [kaempferide]	108% and 104%	103	105	119	74.6	98.2	80.7	82.7
C/C=C(/C)C(=O)O[C@@H]1[C@H](OC(C)=O)c2c(ccc3ccc(=O)oc23)OC1(C)C [Praeruptorin A]	96.7% and 95.2%	100	89.8	101	89	94.8	97.4	104
Cc1nc(C)c(C)nc1C [Ligustrazine hydrochloride]	97.2% and 97.7%	91.8	89.8	102	95.8	98.7	87.8	107
Oc1cc(O)cc(/C=C/c2ccc(O)c(O)c2)c1 [Piceatannol]	86.5% and 89.3%	97	92.8	88.8	71.8	79.7	90.4	87.9
Cn1cnc(=N)c2[nH]cnc21 [3-Methyladenine (3-MA)]	94.6% and 88.8%	106	82.6	92.4	88	92	93.4	97.6
O=P(O)(O)C(O)(Cc1cccnc1)P(=O)(O)O [Risedronate sodium]	95.3% and 102%	91.4	88.9	102	91.8	101	93.7	98.3
C[S+](CC[C@H](N)C(=O)[O-])C[C@H]1O[C@@H](n2cnc3c(N)ncnc32)[C@H](O)[C@@H]1O (some centres undefined) [Ademetionine disulfate tosylate]	105% and 97.3%	103	102	110	112	115	117	110
CCCCCCCC/C=C\CCCCCCCC(=O)OCC [Ethyl Oleate]	101% and 94.1%	97.8	86.5	100	92.3	95	88.7	93.7
CCC[C@H](NC(=O)[C@@H]1[C@H]2CCC[C@H]2CN1C(=O)[C@@H](NC(=O)[C@@H](NC(=O)c1cnccn1)C1CCCCC1)C(C)(C)C)C(=O)C(=O)NC1CC1 [Telaprevir (VX-950)]	87.5% and 92%	80.2	68.6	86.1	89.5	99.2	85.9	98.7
CCN=C1N[C@@H]2[C@@H](O)[C@H](O)[C@@H](CO)O[C@@H]2S1 [Thiamet G]	99.9% and 104%	101	103	106	92.8	99.8	101	107
O=C1[C@H](CC[C@H](O)c2ccc(F)cc2)[C@@H](c2ccc(O)cc2)N1c1ccc(F)cc1 [Ezetimibe (Zetia)]	86.1% and 94.8%	102	80.6	91	82.7	90.1	80.8	88.2
N[C@@H](CC(=O)N1CCn2c(nnc2C(F)(F)F)C1)Cc1cc(F)c(F)cc1F [Sitagliptin phosphate monohydrate]	97.7% and 96.1%	102	98.1	110	102	103	109	117
